In PubChem BioAssay AID799 (SRMLSC, 2007) one finds viability increase data, which are given here for 62 molecules.

In all, about 140,000 compounds went through this assay and about 840 (0.6%) were called active.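 How the source made its calls: active means viability gain under doxorubicin at or above a set limit, the compound median plus 3 SD (cut at about 4.7% in these data); inactive means the rest.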 For the sample, actives were picked, then their nearest neighbours and some compounds at random.

A short description of this test: H69AR viability gain despite doxorubicin, primary screen, MRP-1 activator project, H69AR cells, CellTiter-Glo (AID 799).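 Further: MRP-1 overexpressing cells given doxorubicin 25 µM after compound pretreatment; 18-22 h compound pretreatment then 72 h with doxorubicin before readout; 0% = doxorubicin-only wells and 100% = vehicle-treated cells without doxorubicin.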 The settings on record: viability rescue, at 10 µM, stronger effect = higher value. For orientation: ATP-based viability assays read luminescence as a measure of living cells.
Regarding `Cc1ccc(S(=O)(=O)Nc2ccc3ncccc3c2)cc1`, the viability increase was 5.23% (active).
In the case of `Cc1cc(/C=C2/NC(=O)NC2=O)c(C)n1-c1cccnc1` it was -1.48% (inactive); in that of `NC(=O)COc1ccc2c3c(c(=O)oc2c1)CCCCC3`, -0.34% (inactive).
Then `Cc1ccccc1NC(=O)c1ccccc1NS(=O)(=O)c1cccc2cccnc12`, with -3.17% (inactive); and `CCc1nccn1S(=O)(=O)c1cccc([N+](=O)[O-])c1`, with 1.01% (inactive); and `CNC(=O)NC(=O)C(OC(=O)c1cccc(S(=O)(=O)N2CCCCC2)c1)c1ccccc1` (configuration not stated), with -2.3% (inactive).
Then `Cc1ccc(C(C[N+](=O)[O-])c2c(C)cc3ccccn23)cc1` (configuration not stated), with -4.62% (inactive); and `O=C(c1ccco1)N1CCN=C1SCc1cccc(Cl)c1`, with 1.42% (inactive).
On to `Cc1c(Cl)cccc1NC(=S)NCc1ccc2c(c1)OCO2`, for which the viability increase was -4.04% (inactive).
In the case of `COCC(C)n1c(C)cc(C(=O)CSc2cc(C)c3ccccc3n2)c1C` (configuration not stated) it was 0.22% (inactive).
In the case of `COC(=O)c1ccc(C(=O)Nc2cc(Cl)ccc2Cl)cc1NC(=O)c1ccccc1C` it was -3.01% (inactive); in that of `Cc1cccc(-n2ncc3c(N4CCc5ccccc54)ncnc32)c1`, -0.96% (inactive); in that of `Cc1ccc(OCc2nnc(SC3CCc4ccccc4C3=O)n2C)cc1` (configuration not stated), 7.21% (active).
For the molecule `COc1ccc(N2C(=O)C(CC(=O)Nc3ccc(F)cc3)N(CCc3cccs3)C2=O)cc1` (configuration not stated), the viability increase was 5.39% (active).
In the case of `O=C(O)c1cccc(N=NN2CCCCCC2)c1` it was -1.92% (inactive); in that of `CCn1c(SCC(=O)Nc2ccc(C)cc2)nc2nc3c(cc2c1=O)CCCC3`, 0.07% (inactive); in that of `CCC(=O)N1CCN=C1SCc1ccc(F)cc1`, 5.28% (active).
Then `O=C(NCc1ccccc1Cl)C1CCC(CNc2c(N3CCCCC3)c(=O)c2=O)CC1` (configuration not stated), with -1.61% (inactive); and `Cc1ccc(C(=O)COC(=O)CCCC(=O)NC2CCCCC2)cc1[N+](=O)[O-]`, with -1.8% (inactive); and `Cc1ccccc1NC(=O)CNc1ccccc1N1CCCCC1`, with -3.04% (inactive).
In the case of `CSCCC1NC2(C(=O)Nc3ccc(Cl)cc32)[C@@H]2C(=O)N(C3CCCC3)C(=O)[C@H]12` (some centres not stated) it was -3.72% (inactive); in that of `COc1ccc(C)cc1NC(=O)CCC(=O)Nc1nnc(C(F)(F)F)s1`, 1.24% (inactive).
For `N/C(=N\OC(=O)N1c2ccccc2Sc2ccccc21)c1ccc(Br)cc1`, the viability increase was -2.4% (inactive).
Regarding `CC(C)CN(C(=O)CN1CCN(S(=O)(=O)c2ccccc2)CC1)c1c(N)n(CC(C)C)c(=O)[nH]c1=O`, the viability increase was 0.86% (inactive).
In the case of `Cc1cccc(C)c1-n1c(C)cc(/C=C2\C(=O)NN(c3ccccc3)C2=O)c1C` it was 7.89% (active); in that of `S=C(NCCc1ccccc1)NCc1ccccc1Cl`, -1.54% (inactive); in that of `CCC(C(=O)OCC(=O)Nc1c(Cl)cc(Cl)cc1Cl)c1ccccc1` (configuration not stated), 0.97% (inactive).
Then `CCCC(=O)Nc1cccc(NC(=S)NC(=O)C(C)Oc2ccc(Cl)cc2Cl)c1` (configuration not stated), with -2.06% (inactive).
In the case of `COc1nc(N(C)C)nc(N2CC(=O)N(CCNS(=O)(=O)c3ccc(C)cc3)C2=N)n1`, the viability increase was -2.66% (inactive).
In the case of `Cc1ccc(O)c(-c2cc(C(=O)NCc3ccccc3)[nH]n2)c1` it was -1.43% (inactive); in that of `CCOc1ccc(/C=N/OCC(=O)NCc2cccs2)cc1`, 0% (inactive).
Then `CC(C)(C)NC(=O)c1cccc(NC(=O)Cc2ccc(Br)cc2)c1`, with 5.31% (active).
In the case of `COc1ccc2nc(Nc3nc4ccc(NC(C)=O)cc4s3)sc2c1` it was -4.94% (inactive); in that of `Cc1c(C2=CCN(S(=O)(=O)c3ccc(Cl)cc3)CC2)c2ccccc2n1C`, -0.07% (inactive).
As for `CCCCOc1ccc(C(=O)N/C(=C/C=C/c2ccccc2)C(=O)N2CCOCC2)cc1`, the viability increase was -4.14% (inactive).
Then `C/C(=N/NS(=O)(=O)c1ccccc1)c1ccc(NC(=O)C(F)(F)F)cc1`, with -0.61% (inactive); and `Cc1ccccc1-n1c(C)cc(/C=C2\NC(=O)NC2=O)c1C`, with -4.81% (inactive); and `Cc1ccc2nc(SCc3cn4c(C)cc(C)nc4n3)[nH]c2c1`, with 0% (inactive).
Turning to `C/C(=N/NC(=O)CSc1ccccn1)c1ccc([N+](=O)[O-])cc1`, the viability increase is 5.38% (active).
In the case of `CCN(C(=O)CSc1ncn[nH]1)c1cccc2ccccc12` it was 1.04% (inactive); in that of `CCn1c2ccccc2c2cc(NC(=O)COC(=O)c3ccccc3Br)ccc21`, -1.59% (inactive); in that of `O=C(NCc1ccco1)C1CCCN(S(=O)(=O)c2ccccc2)C1` (configuration not stated), 0.35% (inactive).
As for `O=c1cc(CN2CCN(c3cccc(Cl)c3)CC2)c2cc3c(cc2o1)CCCC3`, the viability increase is 6.01% (active).
Then `CN1/C(=C\C(=O)c2cccnc2Cl)C(C)(C)c2ccccc21`, with -0.96% (inactive).
For the molecule `Clc1ccc(COn2c(-c3ccc(Cl)cc3Cl)nc3ncccc32)cc1`, the viability increase was -3.46% (inactive).
For `COCc1c(C(=O)N/N=C/C2CC=CCC2)nnn1-c1nonc1N` (configuration not stated), the viability increase is -1.34% (inactive).
Then `COc1ccc(NS(=O)(=O)c2ccc(NC(=S)NC(=O)/C=C/c3ccc(C)cc3)cc2)nn1`, with -3.16% (inactive).
In the case of `CCc1nnc(NS(=O)(=O)c2ccc(NS(=O)(=O)c3ccccc3)cc2)s1` it was -0.5% (inactive); in that of `CCCCCC(=O)Nc1ccc(S(=O)(=O)Nc2ccc(Cl)nn2)cc1`, 6.79% (active).
In the case of `Cc1cc(C)cc(C(=O)N2CCN=C2SCc2ccc([N+](=O)[O-])cc2)c1` it was -4.17% (inactive); in that of `O=S(=O)(NCCSc1ccccn1)c1ccc(Cl)cc1`, 0.85% (inactive).
As for `O=C1[C@@H]2C(Cc3ccc(O)cc3)NC3(C(=O)Nc4ccc(F)cc43)[C@@H]2C(=O)N1c1ccc(F)cc1` (some centres not stated), the viability increase is 5.18% (active).
For `COc1ccc(C(=O)ON=C2c3ccccc3-c3ccccc32)cc1OC`, the viability increase is -0.45% (inactive).
Then `COc1ccc(NC(=O)CC2COc3ccccc3O2)c(OC)c1` (configuration not stated), with 4.96% (active).
In the case of `CC(C)CNC(=O)COC(=O)/C=C/c1ccco1` it was 1.16% (inactive); in that of `N#C/C(C(=O)N1CCOCC1)=C1/SC(Cc2ccc(F)cc2)C(=O)N1c1ccccc1` (configuration not stated), -0.96% (inactive); in that of `COC(=O)c1ccccc1NC(=O)CSc1ccccn1`, -0.18% (inactive).
Take `Cn1ncc(Br)c1C(=O)NCc1cccs1`: the viability increase is -2.03% (inactive).
In the case of `CCCOc1ccc(Cn2ccnc2)cc1[N+](=O)[O-]` it was -1.18% (inactive).
In the case of `C=CCNc1nc(C)nc(OC)n1` it was 0.38% (inactive).
In the case of `Cc1ccccc1NC(=O)CSC1=NCCN1` it was 5.48% (active); in that of `Cc1ccccc1N/C(SCc1ccc(Cl)cc1)=C(/C#N)C(N)=O`, -2.62% (inactive).
